Hits are enriched below; roughly 0.64% of the tested compounds scored in any of these assays.
sEH activator: increases human soluble epoxide hydrolase activity | P34913 | purified human sEH enzymatic activity, activator screen | activation, % at 2 µM | actives 0.04% (n = 91,000) | AID 717; in the data active = activation above about 37%
Target sequence (P34913 whole entry, looked up): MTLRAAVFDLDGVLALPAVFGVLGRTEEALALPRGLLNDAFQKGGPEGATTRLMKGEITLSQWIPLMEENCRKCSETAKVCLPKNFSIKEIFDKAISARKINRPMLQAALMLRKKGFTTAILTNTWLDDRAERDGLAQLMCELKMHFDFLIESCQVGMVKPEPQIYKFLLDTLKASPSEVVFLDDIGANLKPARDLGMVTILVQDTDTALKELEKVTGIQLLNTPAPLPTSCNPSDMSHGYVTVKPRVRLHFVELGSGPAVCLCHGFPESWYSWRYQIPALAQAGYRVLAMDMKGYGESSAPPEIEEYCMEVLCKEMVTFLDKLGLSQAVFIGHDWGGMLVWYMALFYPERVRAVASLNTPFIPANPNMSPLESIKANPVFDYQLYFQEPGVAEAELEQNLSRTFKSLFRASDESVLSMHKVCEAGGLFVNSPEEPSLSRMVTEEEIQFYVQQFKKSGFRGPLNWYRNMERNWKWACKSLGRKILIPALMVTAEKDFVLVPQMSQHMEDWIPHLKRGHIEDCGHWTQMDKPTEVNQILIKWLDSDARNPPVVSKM
PTPN22 inh 2: LYP (human) phosphatase inhibition; actives 0.21% (n = 96,000); recombinant LYP catalytic domain, DiFMUP fluorescence; inhibition, % at 2 µM; Q9Y2R2; AID 640;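 active = inhibition at 2 µM at or above a set limit, the screen mean plus 3 SD, cut at about 24% in these data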;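 note: 0% = DMSO with enzyme and 100% = enzyme fully blocked by orthovanadate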
sEH inh: soluble epoxide hydrolase (human) inhibition; actives 0.34% (n = 91,000); inhibition, % at 2 µM; recombinant human sEH enzymatic activity assay; P34913; in the data active = inhibition above about 80%
MT1-MMP txn act: activates MT1-MMP transcription | AID 750 | activation factor at 10 µM | actives 0.16% (n = 86,000) | HT1080 MT1-MMP promoter luciferase reporter, luminescence, overnight; active compounds read high;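 active = activation factor of at least 2 for MT1-MMP transcription at 10 µM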
E coli RNAP: Escherichia coli RNA polymerase inhibition. inhibition, %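 (tested at 10 µM)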. actives 0.2% (n = 62,000). P0A8V2. E. coli RNA polymerase, fluorescence transcription assay; in the data active = inhibition above about 20%;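 note: 0% = enzyme without compound and 100% = no enzyme blank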
PTPN22 act: activators of human LYP (PTPN22) phosphatase. Q9Y2R2. recombinant LYP, DiFMUP fluorescence; 0 = plate median, 100 = signal doubled. activation, % at 2 µM. actives 0.11% (n = 96,000);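 active = activation at 2 µM above a set limit, the mean plus 5 SD, cut at about 37% in these data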
The depositor's hits bear a star.

Results for O=C1c2ccccc2C(=O)N1CCOc1ccccc1 ?
sEH activator: 3.7; PTPN22 inh 2: -1.9; sEH inh: -2.4; MT1-MMP txn act: 2.1*; PTPN22 act: -0.6

Results for CCc1cc(-c2[nH]ncc2-c2ccc3c(c2)OCO3)c(O)cc1O ?
MT1-MMP txn act: 0.7; E coli RNAP: -14.0

What do the screens show for `CC(=O)Nc1ccc(S(=O)(=O)N2CCN(c3ccccn3)CC2)cc1`?
sEH activator: 8.0; PTPN22 inh 2: -3.8; sEH inh: -10.4; MT1-MMP txn act: 1.1; PTPN22 act: 5.3

Results for CCOc1ccc(NC(=O)Cn2nnc(-c3ccccc3NC(=O)C3CC3)n2)cc1 ?
sEH activator: -8.8; PTPN22 inh 2: -19.5; sEH inh: 7.5; MT1-MMP txn act: 1.2; E coli RNAP: 23.7*; PTPN22 act: 20.0

How did O=C(NCCC1=CCCCC1)C1CCN(c2nc3ccccc3o2)CC1 do in these assays?
sEH activator: -85.2; PTPN22 inh 2: 1.2; sEH inh: 84.8*; MT1-MMP txn act: 1.1; PTPN22 act: -0.9

How did Cc1nn(Cc2ccccc2Cl)c(C)c1NC(=O)NC12CC3CC(CC(C3)C1)C2 do in these assays?
sEH activator: -91.2; PTPN22 inh 2: -3.9; sEH inh: 91.0*; PTPN22 act: 7.0

How did O=C(OCC#CCSc1nnc(-c2ccc(Br)cc2)o1)c1ccco1 do in these assays?
sEH activator: -5.8; PTPN22 inh 2: -10.4; sEH inh: 4.8; MT1-MMP txn act: 1; E coli RNAP: 42.8*; PTPN22 act: 7.9

How did COC(=O)[C@@]1(Cc2ccc(F)cc2)[C@H]2c3cc(C(=O)N(C)C)n(CCCNc4ncc(C(F)(F)F)cc4Cl)c3C[C@H]2CN1C(=O)c1ccccc1 do in these assays?
MT1-MMP txn act: 1.1

Results for O=C(Nc1ccc(Cl)c(C(F)(F)F)c1)C1CCCN(S(=O)(=O)c2cnc[nH]2)C1 (configuration not stated) ?
sEH activator: -92.0; PTPN22 inh 2: -6.3; sEH inh: 91.8*; MT1-MMP txn act: 1.1; E coli RNAP: 5.7; PTPN22 act: 5.3

What do the screens show for `Cc1ccc(NC(=O)Cn2cnc3c(cnn3C(C)(C)C)c2=O)cc1`?
sEH activator: 8.4; PTPN22 inh 2: -0.4; sEH inh: -8.1; MT1-MMP txn act: 1.2; E coli RNAP: 22.0*; PTPN22 act: 0.6

What do the screens show for `C=CCNC(=S)NNC(=O)c1cccn(Cc2ccc(Cl)cc2)c1=O`?
sEH activator: -0.7; PTPN22 inh 2: 52.8*; sEH inh: -1.8; PTPN22 act: -51.6

Results for COC(=O)c1ccccc1NC(=O)CSc1nc(NC(=O)c2ccccc2)c2c(C)c(C)oc2n1 ?
sEH activator: 0.0; PTPN22 inh 2: 2.5; sEH inh: -0.6; MT1-MMP txn act: 1.1; E coli RNAP: 6.6; PTPN22 act: -5.4

How did Clc1ccc(CSc2ncn[nH]2)cc1 do in these assays?
sEH activator: -1.0; PTPN22 inh 2: -9.2; sEH inh: 1.5; MT1-MMP txn act: 1.1; E coli RNAP: 3.6; PTPN22 act: 8.8

How did CCC#CCOCC(=O)Nc1ccccc1 do in these assays?
MT1-MMP txn act: 1.3

How did CC(C)OC1=C(OC(C)C)C(O)(C#CCN(C(=O)/C=C/c2ccccc2)C(C)(C)C)C1=O (configuration not stated) do in these assays?
MT1-MMP txn act: 1.1

Results for COC(=O)[C@@]1(Cc2ccc(OC)cc2)[C@H]2c3cc(C(=O)N(C)C)n(Cc4ccccc4)c3C[C@H]2CN1C(=O)c1ccccc1 ?
MT1-MMP txn act: 1.2

Results for COC(=O)CSc1nc2cc(C)ccc2cc1C#N ?
PTPN22 inh 2: -8.5; MT1-MMP txn act: 2*; E coli RNAP: 2.3; PTPN22 act: 5.8

Results for CC(C)C(C(=O)O)N1C(=O)/C(=C/C=C/c2ccco2)SC1=S (configuration not stated) ?
sEH activator: -5.4; PTPN22 inh 2: 29.1*; sEH inh: 5.8; PTPN22 act: -25.1

What do the screens show for `O=C(Cc1cnn(-c2ccccc2)c1)c1ccc(O)c(O)c1O`?
sEH activator: -10.7; PTPN22 inh 2: 28.6*; sEH inh: 9.8; MT1-MMP txn act: 1.7; PTPN22 act: -26.7

What do the screens show for `Cc1ccc(C(=O)n2nc(-c3ccco3)nc2N)cc1`?
sEH activator: -5.3; PTPN22 inh 2: 28.8*; sEH inh: 2.6; MT1-MMP txn act: 1.2; PTPN22 act: -27.5

How did COC(=O)[C@@]1(C)C[C@@H]1[C@@H](NC(=O)[C@@]1(C)C[C@@H]1[C@@H](NC(=O)[C@@]1(C)C[C@@H]1[C@@H](NC(=O)[C@@]1(C)C[C@@H]1[C@@H](NC(=O)OCc1ccccc1)c1ccccc1)c1ccccc1)c1ccccc1)c1ccccc1 do in these assays?
MT1-MMP txn act: 1.1

Results for CN(C1CCS(=O)(=O)C1)S(=O)(=O)c1ccc(N2CCCC2=O)cc1 (configuration not stated) ?
sEH activator: 20.4; PTPN22 inh 2: -10.9; sEH inh: -17.4; MT1-MMP txn act: 1.1; E coli RNAP: 21.3*; PTPN22 act: 12.8

What do the screens show for `CCCCNS(=O)(=O)c1ccc(NS(=O)(=O)c2c(C)cc(C)cc2C)cc1`?
sEH activator: -7.6; PTPN22 inh 2: 28.2*; sEH inh: 5.3; MT1-MMP txn act: 1.1; PTPN22 act: -28.9

What do the screens show for `CC(C)c1ccc(N2C(=O)CC(Sc3nc4ccccc4o3)C2=O)cc1` (configuration not stated)?
sEH activator: -2.3; PTPN22 inh 2: 24.5*; sEH inh: 1.1; PTPN22 act: -22.2

What do the screens show for `OC(COCC1COc2ccccc2O1)CN1CCN(c2ccccc2F)CC1` (configuration not stated)?
sEH activator: 47.1*; PTPN22 inh 2: -3.0; sEH inh: -48.3; PTPN22 act: 5.5

What do the screens show for `FC(F)(F)c1ccc(CN2C[C@@H]3C(c4ccc(C(F)(F)F)cc4)C4(c5ccccc5)CC3(C4)[C@H]2c2ccccc2)cc1` (some centres not stated)?
MT1-MMP txn act: 1.1

How did Cc1nc(NC(=O)CC(C)C)sc1-c1csc(Nc2ccc(Cl)cc2Cl)n1 do in these assays?
sEH activator: -24.8; PTPN22 inh 2: 20.9; sEH inh: 25.3; PTPN22 act: -17.6

What do the screens show for `Cc1ccc2c(c1)nnn2C1CCN(C(=O)C23CC4CC(CC(C4)C2)C3)CC1`?
sEH activator: -9.9; PTPN22 inh 2: 7.6; sEH inh: 11.2; MT1-MMP txn act: 1.1; PTPN22 act: -10.8

What do the screens show for `COc1ccc(CCNC(=O)CSc2nnc(CNc3ccc(Cl)cc3)o2)cc1OC`?
sEH activator: 8.2; PTPN22 inh 2: 5.7; sEH inh: -11.0; MT1-MMP txn act: 1.1; E coli RNAP: 5.8; PTPN22 act: -3.3

What do the screens show for `COc1ccc(CN(C(=O)CO)[C@@H](CO[Si](c2ccccc2)(c2ccccc2)C(C)(C)C)c2cccc(NC(C)=O)c2OC)cc1OC`?
MT1-MMP txn act: 1.2

How did COC(=O)[C@@]1(Cc2ccc(OC)cc2)[C@H]2c3cc(C(=O)N4CCCC4)n(Cc4ccsc4Br)c3C[C@H]2CN1C(=O)c1ccccc1 do in these assays?
MT1-MMP txn act: 1.1

How did O=C(/N=C1\NC(=O)C(F)(C(F)(F)F)S1)NC1CCCCC1 (configuration not stated) do in these assays?
E coli RNAP: 25.5*

What do the screens show for `CCOc1cccc(SCc2noc(C(=O)NCC3CCCO3)c2C(=O)O)c1` (configuration not stated)?
sEH activator: 19.5; PTPN22 inh 2: 21.2; sEH inh: -12.7; PTPN22 act: -18.6

Compound activity (PubChem BioAssay)
